The record followed here is PubChem BioAssay (NCI).

This is part of a sample that, as a whole, favours compounds with a hit. Of some 83,000 tested, about 20% had one in any assay.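 Note: values are percent growth. 100 is the growth of untreated cells, values between 100 and 0 indicate rising inhibition; between -100 and 0 indicates cell death.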 Values without a mark were called inactive. Calls of active or inactive are those of the source. The calls were made as follows: active = growth percent below 10; inactive = the rest.

Holding throughout (assay): NCI-60 one-dose screen, 48 h (100 = growth as untreated, 0 = no growth, -100 = all killed)
One assay deals with SK-MEL-2 melanoma. As to conditions: 10 µM unless noted.
Another assay concerns SN12C renal. As to conditions: 10 µM unless noted.
The test system of the next assay is UO-31 renal. As to conditions: 10 µM unless noted.
The test system of the next assay is TK-10 renal. As to conditions: 10 µM unless noted.
In the next assay the test system is ACHN renal. The conditions noted are these: 10 µM unless noted.
The next assay concerns CAKI-1 renal. The conditions noted are these: 10 µM unless noted.
Another assay has as its system A498 renal. As to conditions: 10 µM unless noted.
The next assay deals with MOLT-4 leukemia. As to conditions: 10 µM unless noted.
Another assay relates to SR leukemia. The conditions noted are these: 10 µM unless noted.
For a further assay, the system named is RPMI-8226 leukemia. The conditions noted are these: 10 µM unless noted.
Another assay has as its system OVCAR-8 ovarian. The conditions noted are these: 10 µM unless noted.
The test system of another assay is OVCAR-5 ovarian. As to conditions: 10 µM unless noted.
The next assay concerns OVCAR-4 ovarian. As to conditions: 10 µM unless noted.
For another assay, the system named is SK-OV-3 ovarian. As to conditions: 10 µM unless noted.
For the next assay, the system named is IGROV1 ovarian. As to conditions: 10 µM unless noted.
The subject of another assay is OVCAR-3 ovarian. As to conditions: 10 µM unless noted.
A further assay concerns NCI/ADR-RES ovarian. The conditions noted are these: 10 µM unless noted.
For a further assay, the system named is CCRF-CEM leukemia. The conditions noted are these: 10 µM unless noted.
Another assay has as its system HS 578T breast. The conditions noted are these: 10 µM.

With `O=C(CS)OCC(COC(=O)CS)(COC(=O)CS)COC(=O)CS`, the growth with SK-MEL-2 melanoma is 40.6%; in the assay with SN12C renal, 90.2%; in the assay with UO-31 renal, 93.5%; in the assay on TK-10 renal, 113%; in the assay on ACHN renal, 93.9%; in the assay on CAKI-1 renal it was 96.5%. Besides, the growth in the assay with A498 renal is 104%; with MOLT-4 leukemia it was 3.08% (active); with SR leukemia it was 38.6%; in the assay with RPMI-8226 leukemia, 90.6%; in the assay with OVCAR-8 ovarian, 82.2%; with OVCAR-5 ovarian, 104%. Further, the growth is 83.6% with OVCAR-4 ovarian; 103% in the assay on SK-OV-3 ovarian; 94.4% in the assay on IGROV1 ovarian; 109% in the assay with OVCAR-3 ovarian; 74.3% with NCI/ADR-RES ovarian.
With `COc1cccc(NC(=O)c2c(-c3ccccc3)c(-c3ccccc3)n[nH]c2=O)c1`, the growth in the assay with SK-MEL-2 melanoma is 134%; in the assay on SN12C renal it was 96.7%; in the assay on UO-31 renal, 86.7%; with TK-10 renal it was 120%; in the assay on ACHN renal, 94%; with CAKI-1 renal, 86.9%. Besides, the growth in the assay with A498 renal is 96.9%; in the assay with MOLT-4 leukemia it was 67.8%; in the assay on SR leukemia, 88.3%; in the assay with RPMI-8226 leukemia, 86.1%; in the assay on OVCAR-8 ovarian, 103%; with OVCAR-5 ovarian it was 97.8%. Further, the growth with OVCAR-4 ovarian was 86%; in the assay on SK-OV-3 ovarian, 99.5%; in the assay on IGROV1 ovarian it was 105%; in the assay on OVCAR-3 ovarian it was 107%.
Take `Clc1ncnc2scc(C3COc4ccccc4O3)c12` (stereo not given): the growth in the assay with SK-MEL-2 melanoma was 107%; in the assay on SN12C renal, 86.6%; in the assay on UO-31 renal it was 59.5%; with TK-10 renal, 110%; with ACHN renal, 96.2%; with CAKI-1 renal, -18.7% (active). For the same compound, the growth with A498 renal was 97%; in the assay on CCRF-CEM leukemia, 22.3%; with MOLT-4 leukemia, 74.7%; in the assay with RPMI-8226 leukemia it was 95.7%; in the assay with OVCAR-8 ovarian, 92.8%; in the assay on OVCAR-5 ovarian, 94.4%. In addition, the growth was 92.8% in the assay on OVCAR-4 ovarian; 115% in the assay on SK-OV-3 ovarian; 121% in the assay with IGROV1 ovarian; 106% in the assay on OVCAR-3 ovarian; 92.3% in the assay on HS 578T breast; 109% with NCI/ADR-RES ovarian.
Take `O=C(/C=C/c1ccccc1)n1c(-c2ccccc2)nc2ccccc21`: the growth is 112% in the assay on SK-MEL-2 melanoma; 101% with SN12C renal; 89.8% in the assay on UO-31 renal; 101% in the assay on TK-10 renal; 104% in the assay on ACHN renal; 107% in the assay on CAKI-1 renal. Besides, the growth in the assay on A498 renal is 85.8%; with CCRF-CEM leukemia, 97.8%; in the assay on MOLT-4 leukemia it was 99.1%; with RPMI-8226 leukemia, 105%; in the assay with OVCAR-8 ovarian, 98.9%; with OVCAR-5 ovarian, 95.7%. Besides, the growth in the assay with OVCAR-4 ovarian is 101%; in the assay on SK-OV-3 ovarian it was 110%; in the assay with OVCAR-3 ovarian, 111%; in the assay on HS 578T breast it was 104%; in the assay on NCI/ADR-RES ovarian, 104%.
As for `CCC1CCc2nc3sc(C(=O)Nc4cccc(F)c4)c(N)c3cc2C1` (stereo not given), the growth with SK-MEL-2 melanoma is 63.3%; in the assay with SN12C renal, 94.4%; with UO-31 renal, 67.2%; with TK-10 renal, 77%; in the assay with ACHN renal, 67.9%; in the assay with CAKI-1 renal it was 57.9%. The growth in the assay with A498 renal was 50.5%; in the assay on CCRF-CEM leukemia, 47.9%; in the assay with MOLT-4 leukemia it was 37.5%; in the assay on SR leukemia, 12.5%; with RPMI-8226 leukemia, 44.9%; in the assay on OVCAR-8 ovarian it was 86.6%. The growth in the assay with OVCAR-4 ovarian was 99.2%; in the assay with SK-OV-3 ovarian, 83.1%; in the assay with IGROV1 ovarian, 89.2%; in the assay on HS 578T breast, 79.5%; with NCI/ADR-RES ovarian, 61.8%.
For the compound `COc1ccc(C2C=C(c3ccc(Cl)cc3)N=C3SC=CN32)cc1` (stereo not given), the growth with SK-MEL-2 melanoma is 113%; with SN12C renal, 114%; in the assay on UO-31 renal, 88.5%; in the assay with TK-10 renal, 118%; with ACHN renal, 107%; in the assay with CAKI-1 renal, 101%. Further, the growth in the assay on A498 renal is 104%; in the assay on CCRF-CEM leukemia it was 88.2%; with MOLT-4 leukemia, 104%; in the assay on RPMI-8226 leukemia, 94.6%; in the assay on OVCAR-8 ovarian, 104%; in the assay with OVCAR-5 ovarian it was 121%. For the same compound, the growth was 97.4% in the assay on OVCAR-4 ovarian; 111% in the assay with SK-OV-3 ovarian; 113% in the assay with IGROV1 ovarian; 132% in the assay on OVCAR-3 ovarian; 93.1% with HS 578T breast; 104% in the assay on NCI/ADR-RES ovarian.
In the case of `CC1=C(C(=O)Nc2ccc(F)cc2)C(c2ccccc2)C2=C(CC(C)(C)CC2=O)N1` (stereo not given), the growth in the assay on SK-MEL-2 melanoma was 89.4%; with SN12C renal, 70.1%; with UO-31 renal, 60.1%; with TK-10 renal it was 104%; with ACHN renal it was 82.7%; in the assay with CAKI-1 renal, 64.3%. The growth in the assay on A498 renal is 47.1%; in the assay on CCRF-CEM leukemia, 62.3%; with MOLT-4 leukemia, 62.9%; in the assay on RPMI-8226 leukemia, 41.3%; in the assay with OVCAR-8 ovarian, 73.3%; in the assay with OVCAR-5 ovarian, 90.7%. Also, the growth is 58.7% with OVCAR-4 ovarian; 97.2% with SK-OV-3 ovarian; 84.3% in the assay with IGROV1 ovarian; 70% in the assay on OVCAR-3 ovarian; 82.5% in the assay with HS 578T breast; 79.7% in the assay with NCI/ADR-RES ovarian.
As to `CCc1ccc(-c2ccc(NC3CCCCCC3)nn2)cc1S(N)(=O)=O`, the growth with SK-MEL-2 melanoma was 99.3%; in the assay with SN12C renal, 101%; with UO-31 renal, 102%; in the assay on TK-10 renal, 93.4%; with ACHN renal, 96.1%; with CAKI-1 renal, 96.6%. The growth in the assay on A498 renal was 107%; in the assay on MOLT-4 leukemia, 91.7%; with SR leukemia, 103%; in the assay with RPMI-8226 leukemia it was 99.4%; in the assay on OVCAR-8 ovarian, 102%; in the assay on OVCAR-5 ovarian, 97.5%. Besides, the growth with OVCAR-4 ovarian is 102%; with SK-OV-3 ovarian, 105%; in the assay on IGROV1 ovarian, 110%.
Regarding `O=c1c2sc3ncc(Cl)cc3c2nnn1-c1cccc(Cl)c1`, the growth was 92.9% in the assay on SK-MEL-2 melanoma; 74.3% in the assay with SN12C renal; 48.5% in the assay with UO-31 renal; 93% in the assay on TK-10 renal; 46.1% with ACHN renal; 67.4% in the assay with CAKI-1 renal. The growth is 63.1% with A498 renal; 90.2% in the assay on MOLT-4 leukemia; 77.7% in the assay with SR leukemia; 82.4% in the assay with RPMI-8226 leukemia; 79.8% in the assay on OVCAR-8 ovarian; -7.2% (active) in the assay with OVCAR-4 ovarian. Moreover, the growth in the assay on SK-OV-3 ovarian is 40.7%; in the assay on IGROV1 ovarian, 63%.
